Results filed as inconclusive are left out. Entries that show only a call come without a potency. Unmarked numbers belong to inactive results. Active and inactive are the calls of the source. The call rests on the fitted dose curve; in most records, active means well fitted activation curve with a large enough effect in the repeat runs; inconclusive means weak or mixed curves; inactive means flat fitted curve, though single readings scatter.
Test: A CellTox Green Cytotoxicity Assay to monitor cytotoxicity in HepG2 cells - 8 hour (AID 1224890); further: nearly all actives have a fitted effect of over 45% in size
Details: CellTox Green fluorescence; series mostly up to 76.8 µM
From the text: National Center for Advancing Translational Sciences [NCATS]
NIH Chemical Genomics Center [NCGC]
U.S. Environmental Protection Agency [EPA]
National Institutes of Environmental Health Sciences [NIEHS]
National Toxicology Program [NTP]
Cell-based models are critical for drug discovery. Determining the natural cytotoxic effects resulting from test compounds is an essential research activity. A CellTox Green Cytotoxicity Assay to monitor cytotoxicity in real time of continues cell culture during 40 hours of the compound treatment was used to screen Tox21 10K library compounds in HepG2 cells. CellTox Green Cytotoxicity Assay is a nonlytic, homogeneous, biofluorescent method to measure cytotoxicity in cell culture after experimental manipulation. The assay system uses a proprietary asymmetric cyanine dye that is excluded from viable cells but preferentially stains the dead cell's DNA. […] Viable cells produce no appreciable increases in fluorescence. Therefore, the fluorescence signal produced by the binding interaction with dead cell DNA is proportional to cytotoxicity.
The mixture of HepG2 cell suspension and reagents were dispensed at 600cells/6 ul/well in 1536-well tissue culture treated black solid bottom plates using a Multidrop dispenser. After the assay plates were incubated at a 37 C/5% CO2 incubator for 5 hours, 23 nL of compounds dissolved in DMSO, positive and negative controls was transferred to the assay plate by a pintool work station. The plates were incubated at 37 C for 40 hours. The fluorescence intensity were measured at 0h, 8h, 16h, 24h, 32h and 40h time points using ViewLux plate reader during compound treatment.

**Q.** For `[O-][N+](=Nc1ccccc1)c1ccccc1`, which Potency is on record?
**A.** inactive

**Q.** Which Potency does the source give for `CO` here?
**A.** inactive

**Q.** With `OCCCCCCO` as the compound, how does the Potency read?
**A.** inactive

**Q.** For `CCCCCCC(CCCCCCCCCCC(=O)OCC(COC(C)=O)OC(C)=O)OC(C)=O` (stereo not given), which Potency is on record?
**A.** inactive

**Q.** Which Potency does the source give for `Cc1onc(-c2ccccc2)c1-c1ccc(S(N)(=O)=O)cc1` here?
**A.** inactive

**Q.** With `N#CCN(CC#N)CCN(CC#N)CC#N` as the compound, how does the Potency read?
**A.** inactive

**Q.** For `C=CCSCC1Nc2cc(Cl)c(S(N)(=O)=O)cc2S(=O)(=O)N1` (stereo not given), which Potency is on record?
**A.** inactive

**Q.** With `O=C(O)c1ccccc1S` as the compound, how does the Potency read?
**A.** inactive

**Q.** Which Potency does the source give for `CC/C=C\C#N` here?
**A.** inactive

**Q.** With `C=C(C)C(=O)NCCCN(C)C` as the compound, how does the Potency read?
**A.** inactive

**Q.** For `COc1ccc(N=[N+]([O-])c2ccc(OC)cc2)cc1`, which Potency is on record?
**A.** inactive

**Q.** For `CC(C=O)Cc1ccc(C(C)C)cc1` (stereo not given), which Potency is on record?
**A.** inactive

**Q.** For `C=C(C)C(=O)OCCC(C)OC(=O)C(=C)C` (stereo not given), which Potency is on record?
**A.** inactive

**Q.** For `CC(C)CCCCCCN`, which Potency is on record?
**A.** inactive

**Q.** With `CC(=O)N[C@@H](CCC(N)=O)C(=O)O` as the compound, how does the Potency read?
**A.** inactive

**Q.** For `O=C(O)c1ccc[n+]([O-])c1`, which Potency is on record?
**A.** inactive

**Q.** For `C(=C(c1ccccc1)c1ccccc1)c1ccccc1`, which Potency is on record?
**A.** inactive

**Q.** Which Potency does the source give for `Cc1c(F)cc2c(=O)c(C(=O)O)cn3c2c1CCC3C` (stereo not given) here?
**A.** inactive

**Q.** Which Potency does the source give for `Cc1ccc(Nc2ccc(O)c3c2C(=O)c2ccccc2C3=O)cc1` here?
**A.** inactive

**Q.** Which Potency does the source give for `O=C(O)C(O)[C@H](O)[C@@H](O)[C@H](O)[C@H](O)CO` (stereo not given in full) here?
**A.** inactive

**Q.** For `O=[N+]([O-])c1ccc(Oc2ccc([N+](=O)[O-])cc2)cc1`, which Potency is on record?
**A.** inactive

**Q.** With `CCCCCCCCCCC1CO1` (stereo not given) as the compound, how does the Potency read?
**A.** inactive

**Q.** Which Potency does the source give for `CC(C)(C)OC(=O)N1C[C@@H](F)C[C@H]1C(=O)O` here?
**A.** inactive

**Q.** Which Potency does the source give for `CSc1ccc(C=O)cc1` here?
**A.** inactive

**Q.** Which Potency does the source give for `NS(=O)(=O)c1cc2c(cc1Cl)NC(CSCc1ccccc1)=NS2(=O)=O` here?
**A.** inactive

**Q.** With `CCCC=O` as the compound, how does the Potency read?
**A.** inactive

**Q.** For `CN(C)CCOC(c1ccc(Cl)cc1)c1ccccn1` (stereo not given), which Potency is on record?
**A.** inactive

**Q.** Which Potency does the source give for `CNC(=O)c1c(I)c(NC(=O)CCCCC(=O)Nc2c(I)c(C(=O)O)c(I)c(C(=O)NC)c2I)c(I)c(C(=O)O)c1I` here?
**A.** inactive

**Q.** For `C=CCn1c(=O)n([C@@H]2O[C@H](CO)[C@@H](O)[C@H]2O)c2nc(N)[nH]c(=O)c21`, which Potency is on record?
**A.** inactive

**Q.** With `C=C(C)C1CC=C(C)C(O)C1` (stereo not given) as the compound, how does the Potency read?
**A.** inactive

**Q.** Which Potency does the source give for `COC(=O)C1=C(C)NC(C)=C(C(=O)OCC(C)=O)C1c1ccccc1[N+](=O)[O-]` (stereo not given) here?
**A.** inactive

**Q.** With `CCN1CCN(c2cc3c(cc2F)c(=O)c(C(=O)O)cn3C2CC2)CC1` as the compound, how does the Potency read?
**A.** inactive

**Q.** With `CCn1cc(C(=O)O)c(=O)c2cc(F)c(N3CCN(C)CC3)cc21` as the compound, how does the cytotoxicity increase read?
**A.** -10.7% [at 15.8 µM]

**Q.** Which Potency does the source give for `OC/C=C/c1ccccc1` here?
**A.** inactive

**Q.** Which Potency does the source give for `C=C(C)[C@H]1CC=C(C)CC1` here?
**A.** inactive

**Q.** For `CCCCCN(CCCCC)C(=O)C(CCC(=O)O)NC(=O)c1ccc(Cl)c(Cl)c1` (stereo not given), which Potency is on record?
**A.** inactive

**Q.** With `C/C=C1\C(=O)C[C@H]2[C@@H]3CCC4=CC(=O)CC[C@]4(C)[C@H]3CC[C@]12C` as the compound, how does the Potency read?
**A.** inactive

**Q.** Which Potency does the source give for `C=C[Si](OC)(OC)OC` here?
**A.** inactive

**Q.** For `CCN1CCCC(OC(=O)C(c2ccccc2)c2ccccc2)C1` (stereo not given), which Potency is on record?
**A.** inactive

**Q.** Which Potency does the source give for `CO[Si](OC)(OC)OC` here?
**A.** inactive

From PubChem BioAssay (Tox21)
